# Assay results published in the supplement of paper PMC6555819.
# How the values were obtained:
# Test in all cases: PBM binding z-score (relative to random genomic background probes); higher = stronger binding; sequences stand for … in GC…GCGATTGACAGCGTAGAATGAAGG
# [1] = system: RARb homodimer (NR concentration 270 nM)
# In short: (§1)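 Binding buffer was PBS pH 7.4 with 2% milk, 0.02% Triton X-100, 1 mM DTT, 0.2 mg/mL BSA and 0.4 mg/ml salmon testes DNA. In it, ligand-free nuclear receptor dimers were incubated 1 h on custom Agilent 4×180K protein-binding microarrays carrying double-stranded probes. Antibodies against each partner (one per run) detected binding, and z-scores were calculated against random background probes after regression normalization of scanned fluorescence.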
# [2] = system: RARg:RXRa (NR concentration 270 nM, RXRa partner concentration 90 nM)
# In short: as §1
# [3] = system: RARg homodimer (NR concentration 270 nM)
# In short: as §1
# [4] = system: RXRa DBDmut IVT, anti-RXR (DBD mutation: RXRa K156A/R161A, NR concentration 90 nM)
# In short: as §1
# [5] = system: RXRa homodimer (NR concentration 180 nM)
# In short: as §1
# [6] = system: THRa:RXRa (NR concentration 90 nM, RXRa partner concentration 90 nM)
# In short: as §1
# [7] = system: THRa homodimer (NR concentration 90 nM)
# In short: as §1
# [8] = system: VDR homodimer (NR concentration 270 nM)
# In short: as §1
sequence,measurement,setting,value
GCTAGCAGGTCATTTGGGTCACTCAATGACGGGC,PBM binding z-score,[1],3.52
same,PBM binding z-score,[2],4.5
same,PBM binding z-score,[3],4.38
same,PBM binding z-score,[4],2.82
same,PBM binding z-score,[5],4.23
same,PBM binding z-score,[6],3.74
same,PBM binding z-score,[7],1.48
same,PBM binding z-score,[8],3.25
TAGCCAAGGTCATGCGGGCCAGTATAGTGTCGGC,PBM binding z-score,[1],4.42
same,PBM binding z-score,[2],5.81
same,PBM binding z-score,[3],5.79
same,PBM binding z-score,[4],2.88
same,PBM binding z-score,[5],5.47
same,PBM binding z-score,[6],4.14
same,PBM binding z-score,[7],2.91
same,PBM binding z-score,[8],3.39
TCTCGGGGGACACGAAGGTCAGAGCTTTCCAGAG,PBM binding z-score,[1],4.17
same,PBM binding z-score,[2],4.68
same,PBM binding z-score,[3],5.9
same,PBM binding z-score,[4],1.89
same,PBM binding z-score,[5],3
same,PBM binding z-score,[6],3.32
same,PBM binding z-score,[7],1.58
same,PBM binding z-score,[8],1.76
GCAGACAGGTGAAACGCAGTTAACTCAGGGTGGC,PBM binding z-score,[1],-0.134
same,PBM binding z-score,[2],0.384
same,PBM binding z-score,[3],0.0446
same,PBM binding z-score,[4],-0.62
same,PBM binding z-score,[5],0.577
same,PBM binding z-score,[6],0.459
same,PBM binding z-score,[7],-0.813
same,PBM binding z-score,[8],-0.764
TTACCAAGGTGAAAGGTCTTTGATGCACGCCTTG,PBM binding z-score,[1],1.15
same,PBM binding z-score,[2],1.67
same,PBM binding z-score,[3],0.887
same,PBM binding z-score,[4],-0.125
same,PBM binding z-score,[5],2.43
same,PBM binding z-score,[6],2.13
same,PBM binding z-score,[7],0.663
same,PBM binding z-score,[8],-0.219
TCTCGGAGGACACGAAAGTCAGAGCTTTCCAGAG,PBM binding z-score,[1],0.384
same,PBM binding z-score,[2],0.378
same,PBM binding z-score,[3],1.08
same,PBM binding z-score,[4],0.647
same,PBM binding z-score,[5],-0.0691
same,PBM binding z-score,[6],1.21
same,PBM binding z-score,[7],0.236
same,PBM binding z-score,[8],-0.621
AGAATGAGGTTACCAATGATCAGGGAAACGCTTG,PBM binding z-score,[1],0.796
same,PBM binding z-score,[2],2.23
same,PBM binding z-score,[3],1.63
same,PBM binding z-score,[4],0.994
same,PBM binding z-score,[5],2.62
same,PBM binding z-score,[6],2.61
same,PBM binding z-score,[7],0.788
same,PBM binding z-score,[8],0.0566
AGAACGAGGGCACGCTGAGTTGATAACAGAGTAG,PBM binding z-score,[1],1.27
same,PBM binding z-score,[2],2.23
same,PBM binding z-score,[3],2.45
same,PBM binding z-score,[4],1.47
same,PBM binding z-score,[5],1.49
same,PBM binding z-score,[6],1.78
same,PBM binding z-score,[7],0.282
same,PBM binding z-score,[8],1.46
CCTACTGGGCCTAAAAGGTCATTGATGCCGATAA,PBM binding z-score,[1],4.24
same,PBM binding z-score,[2],4.67
same,PBM binding z-score,[3],3.93
same,PBM binding z-score,[4],0.753
same,PBM binding z-score,[5],4.91
same,PBM binding z-score,[6],3.08
same,PBM binding z-score,[7],0.544
same,PBM binding z-score,[8],2.73
CGAACTAGGTCATCCAGGACAGTGATTACATTGA,PBM binding z-score,[1],1.77
same,PBM binding z-score,[2],4.03
same,PBM binding z-score,[3],5.13
same,PBM binding z-score,[4],2.49
same,PBM binding z-score,[5],3.37
same,PBM binding z-score,[6],3.68
same,PBM binding z-score,[7],2.14
same,PBM binding z-score,[8],2.32
TCTAGTTGGTCAAAGGGCACACACTCGAAATGCG,PBM binding z-score,[1],2.36
same,PBM binding z-score,[2],2.72
same,PBM binding z-score,[3],1.97
same,PBM binding z-score,[4],0.876
same,PBM binding z-score,[5],2.62
same,PBM binding z-score,[6],1.12
same,PBM binding z-score,[7],-0.0377
same,PBM binding z-score,[8],0.575
TCTATTATTTGAAGGGCAACCGACGAGTCCGTTT,PBM binding z-score,[1],1.34
same,PBM binding z-score,[2],0.739
same,PBM binding z-score,[3],0.634
same,PBM binding z-score,[4],2.12
same,PBM binding z-score,[5],0.997
same,PBM binding z-score,[6],0.552
same,PBM binding z-score,[7],0.572
same,PBM binding z-score,[8],2.12
TGTCAAAGTGCAAAGGTAACGTAAGTATCCACAC,PBM binding z-score,[1],1.33
same,PBM binding z-score,[2],2.55
same,PBM binding z-score,[3],1.78
same,PBM binding z-score,[4],0.968
same,PBM binding z-score,[5],2.55
same,PBM binding z-score,[6],1.94
same,PBM binding z-score,[7],-0.723
same,PBM binding z-score,[8],0.351
ACTAGTTGGTCAGCTGAGGTTACACACAATTCGG,PBM binding z-score,[1],2.03
same,PBM binding z-score,[2],1.46
same,PBM binding z-score,[3],1.69
same,PBM binding z-score,[4],0.642
same,PBM binding z-score,[5],1.31
same,PBM binding z-score,[6],3.86
same,PBM binding z-score,[7],1.97
same,PBM binding z-score,[8],1.01
CGTCCAAGGTCATAGGAGGTCTGTGAAGACAGAT,PBM binding z-score,[1],3.75
same,PBM binding z-score,[2],5.85
same,PBM binding z-score,[3],5.79
same,PBM binding z-score,[4],3.7
same,PBM binding z-score,[5],6.11
same,PBM binding z-score,[6],4.63
same,PBM binding z-score,[7],2.24
same,PBM binding z-score,[8],2.81
CGTCCAGGGTCATAGGAGGTCAGTGAAGACAGAT,PBM binding z-score,[1],4.98
same,PBM binding z-score,[2],6.27
same,PBM binding z-score,[3],6.23
same,PBM binding z-score,[4],3.62
same,PBM binding z-score,[5],6.72
same,PBM binding z-score,[6],5.12
same,PBM binding z-score,[7],2.18
same,PBM binding z-score,[8],4.31
TTACCAAGGTGAAAGGTCCTTGATGCACGCCTTG,PBM binding z-score,[1],1.22
same,PBM binding z-score,[2],1.67
same,PBM binding z-score,[3],0.796
same,PBM binding z-score,[4],-0.243
same,PBM binding z-score,[5],2.47
same,PBM binding z-score,[6],2.28
same,PBM binding z-score,[7],0.542
same,PBM binding z-score,[8],-0.756
GCAGACAGGTGAAACGCAGGTAACTCTGGGTGGC,PBM binding z-score,[1],-0.101
same,PBM binding z-score,[2],0.724
same,PBM binding z-score,[3],0.0252
same,PBM binding z-score,[4],-0.652
same,PBM binding z-score,[5],0.337
same,PBM binding z-score,[6],0.963
same,PBM binding z-score,[7],-0.802
same,PBM binding z-score,[8],-0.811
GCAGACAGGTGAAACGCAGGTAACTAAGGGTGGC,PBM binding z-score,[1],0.042
same,PBM binding z-score,[2],0.719
same,PBM binding z-score,[3],0.208
same,PBM binding z-score,[4],-0.64
same,PBM binding z-score,[5],0.593
same,PBM binding z-score,[6],1.15
same,PBM binding z-score,[7],-0.719
same,PBM binding z-score,[8],-0.867
GATATTAGTTGAAAGGGCAACCGAATGATTCTCG,PBM binding z-score,[1],2.28
same,PBM binding z-score,[2],1.73
same,PBM binding z-score,[3],1.61
same,PBM binding z-score,[4],1.04
same,PBM binding z-score,[5],1.58
same,PBM binding z-score,[6],0.705
same,PBM binding z-score,[7],0.0377
same,PBM binding z-score,[8],0.787
CCGAGTAGGTTATGGGGCCTTCAGGCAACGGTGA,PBM binding z-score,[1],0.593
same,PBM binding z-score,[2],0.0658
same,PBM binding z-score,[3],0.0449
same,PBM binding z-score,[4],-0.932
same,PBM binding z-score,[5],0.358
same,PBM binding z-score,[6],0.547
same,PBM binding z-score,[7],0.292
same,PBM binding z-score,[8],0.0348
CCTACTGGGCCAAAAAGGTCAGTGATGCCGATAA,PBM binding z-score,[1],4.09
same,PBM binding z-score,[2],3.5
same,PBM binding z-score,[3],3.5
same,PBM binding z-score,[4],-0.472
same,PBM binding z-score,[5],2.87
same,PBM binding z-score,[6],2.11
same,PBM binding z-score,[7],0.0212
same,PBM binding z-score,[8],0.295
ATCGAAAGGTCGAAGGTGAGTAGACCCACCCGAA,PBM binding z-score,[1],2.17
same,PBM binding z-score,[2],4.35
same,PBM binding z-score,[3],4.04
same,PBM binding z-score,[4],1
same,PBM binding z-score,[5],5.53
same,PBM binding z-score,[6],1.87
same,PBM binding z-score,[7],-0.399
same,PBM binding z-score,[8],-0.0656
GATACAGGGCCAGCTAGAGGCCAGAGTATGGAAA,PBM binding z-score,[1],0.561
same,PBM binding z-score,[2],0.806
same,PBM binding z-score,[3],0.594
same,PBM binding z-score,[4],-1.03
same,PBM binding z-score,[5],-0.349
same,PBM binding z-score,[6],-0.394
same,PBM binding z-score,[7],-0.861
same,PBM binding z-score,[8],-0.246
CAAACTAGGTCTCAGAGGTCAAAGTCCGTGCGTA,PBM binding z-score,[1],4.68
same,PBM binding z-score,[2],5.13
same,PBM binding z-score,[3],4.6
same,PBM binding z-score,[4],1.65
same,PBM binding z-score,[5],6.01
same,PBM binding z-score,[6],3.63
same,PBM binding z-score,[7],1.7
same,PBM binding z-score,[8],4.57
CCGACTGGGGCAAAGGCTACCATACTCAGTACGA,PBM binding z-score,[1],0.592
same,PBM binding z-score,[2],0.577
same,PBM binding z-score,[3],0.501
same,PBM binding z-score,[4],-0.632
same,PBM binding z-score,[5],0.387
same,PBM binding z-score,[6],-0.182
same,PBM binding z-score,[7],-0.604
same,PBM binding z-score,[8],-0.299
ATCTCTAGGTAAAGATAGTTCAGTGTATGCAAAT,PBM binding z-score,[1],1.22
same,PBM binding z-score,[2],0.725
same,PBM binding z-score,[3],0.952
same,PBM binding z-score,[4],0.412
same,PBM binding z-score,[5],0.465
same,PBM binding z-score,[6],1.05
same,PBM binding z-score,[7],0.467
same,PBM binding z-score,[8],0.96
CGTCCAAGGTCAAAGGTCAGTGAGGAGATGACGG,PBM binding z-score,[1],5.41
same,PBM binding z-score,[2],8.78
same,PBM binding z-score,[3],8.47
same,PBM binding z-score,[4],3.92
same,PBM binding z-score,[5],10.4
same,PBM binding z-score,[6],4.81
same,PBM binding z-score,[7],2.98
same,PBM binding z-score,[8],4.41
